Key:
Assay in all cases: PBM binding z-score (relative to random genomic background probes); higher = stronger binding; sequences stand for … in GC…GCGATTGACAGCGTAGAATGAAGG
[1] = tested on: PPARg:RXRa DBDmut IVT, anti-RXR (DBD mutation: RXRa K156A/R161A, NR concentration 270 nM, RXRa partner concentration 90 nM)
In short: (§1)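 Scanned fluorescence from custom Agilent 4×180K protein-binding microarrays was regression-normalized. Binding z-scores use random background probes as reference. Ligand-free nuclear receptor dimers were incubated on the arrays for 1 h and detected with antibodies against each partner (one per run).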

[2] = tested on: PPARg:RXRa IVT, anti-PPARg (NR concentration 270 nM, RXRa partner concentration 90 nM)
In short: as §1

[3] = tested on: PPARg DBDmut:RXRa IVT, anti-PPARg (DBD mutation: PPARg1 K132A/R137A, NR concentration 270 nM, RXRa partner concentration 90 nM)
In short: as §1

[4] = tested on: PPARg DBDmut IVT, anti-PPARg (DBD mutation: PPARg1 K132A/R137A, NR concentration 270 nM)
In short: as §1

[5] = tested on: PPARg homodimer (NR concentration 180 nM)
In short: as §1

[6] = tested on: PXR:RXRa (NR concentration 270 nM, RXRa partner concentration 90 nM)
In short: as §1

[7] = tested on: PXR homodimer (NR concentration 270 nM)
In short: as §1

[8] = tested on: RARa:RXR (NR concentration 270 nM, RXRa partner concentration 90 nM)
In short: as §1

[9] = tested on: RARa homodimer (NR concentration 270 nM)
In short: as §1

[10] = tested on: RARb:RXRa (NR concentration 270 nM, RXRa partner concentration 90 nM)
In short: as §1

[11] = tested on: RARb homodimer (NR concentration 270 nM)
In short: as §1

[12] = tested on: RARg:RXRa (NR concentration 270 nM, RXRa partner concentration 90 nM)
In short: as §1

[13] = tested on: RARg homodimer (NR concentration 270 nM)
In short: as §1

[14] = tested on: RXRa DBDmut IVT, anti-RXR (DBD mutation: RXRa K156A/R161A, NR concentration 90 nM)
In short: as §1

[15] = tested on: RXRa homodimer (NR concentration 180 nM)
In short: as §1

[16] = tested on: THRa:RXRa (NR concentration 90 nM, RXRa partner concentration 90 nM)
In short: as §1

[17] = tested on: THRa homodimer (NR concentration 90 nM)
In short: as §1

[18] = tested on: VDR homodimer (NR concentration 270 nM)
In short: as §1

Sequence	PBM binding z-score [1]	PBM binding z-score [2]	PBM binding z-score [3]	PBM binding z-score [4]	PBM binding z-score [5]	PBM binding z-score [6]	PBM binding z-score [7]	PBM binding z-score [8]	PBM binding z-score [9]	PBM binding z-score [10]	PBM binding z-score [11]	PBM binding z-score [12]	PBM binding z-score [13]	PBM binding z-score [14]	PBM binding z-score [15]	PBM binding z-score [16]	PBM binding z-score [17]	PBM binding z-score [18]
CCTATTAGTTGACCATAAGCGCAACCGAAGCTCG	0.822	0.118	1.15	0.388	2.28	0.436	1.11	0.706	2.45	0.701	0.669	0.621	0.455	0.856	0.371	0.364	0.809	0.721
GCATATAGGTAATACAAGGTGAAAGTCCGATTGT	4.15	3.2	1.3	0.902	0.296	0.502	0.135	0.993	0.75	0.523	1.03	0.625	0.545	0.387	0.694	4.31	1.08	0.356
CCGAGTAGGTAATGGGGCATTCAGGCAACGGTGA	3.06	3.08	-0.988	-0.54	0.397	-0.417	-0.151	-0.249	-0.452	0.118	0.64	-0.0696	0.0893	-0.575	0.0759	0.219	0.00825	-0.22
ACTATTAGTTGAGACGAGGGCAACTGATAGGTTG	0.393	0.643	1.37	1.23	0.253	1.22	0.231	0.44	0.299	1.16	1.19	0.865	0.97	0.568	0.797	2.41	0.298	0.702
CAGACTAGGTCACGAAAGGTCAAAGTCGAATGAC	7.63	8.03	2.48	2.21	6.4	6.89	2.84	7.62	4.19	5.6	5.63	7.9	8.73	2.27	8.34	4.96	2.29	4.05
ACTAGTTGGTCAGCTGTGGTCACACACAATTCGG	1.14	0.902	0.0939	0.115	0.101	0.312	-0.402	0.442	0.116	1.23	1.25	0.489	0.965	0.13	0.281	1.77	0.0925	0.0683
CCTAGTTGGTCAAGGTCAGACACGCTATAGGTAC	1.83	2.54	0.343	0.91	2.01	2.52	1.51	2.45	2.36	3.6	3.62	3.19	3.82	1.56	2.73	3.34	2.57	2.29
TAGCCTAGGTCATTCAGAGGCCAGTATAGAAAGC	1.43	2.85	0.547	0.364	2	2.58	-0.166	3.25	-0.206	4.09	3.33	5.8	4.01	1.57	2.87	3.14	0.653	1.14
TGTCAAAGTTCAAAGGTAACGTATGTATCCACAC	0.0702	4.53	1.85	1.93	2.61	5.65	3.95	6.64	1.84	5.04	3.78	6.21	5.94	4.28	6.97	3.08	-0.0625	3.87
GATACAGGGTTAAGGCCAGAGTACGCGTATTGAT	0.369	1.16	0.272	-0.564	0.996	0.615	0.108	1.28	0.426	1.7	1.34	1.7	1.1	-0.0819	1.76	2.05	0.861	1.02
TTACCAAGGTGAAGGTCGTTCATCCCTCTGTAGA	1.8	3.39	-0.313	0.687	0.597	1.9	0.214	1.55	-0.144	2.54	2.21	1.63	1.5	0.548	1.75	2.62	1.08	1.1
ACTTACGGGTCAGCGAGGTTATAGCACGCGTATA	1.92	3.48	0.822	0.254	1.62	4.18	1.12	4.25	0.477	4.09	3.53	4.79	4.61	1.45	4.69	3.83	1.06	2.44
ACTCGGACGACAAAGGTCAGAGCTACGCCAGTGA	0.324	2.18	0.163	-0.0873	2.37	3.4	-0.377	4.48	0.552	4.17	4.21	4.65	4.6	-0.0196	4.83	2.75	-0.0567	0.688
ATATGTAGGTGAGCTGGGGTCATTCAGACTAGGC	7.57	7.41	3.98	2.99	1.94	6.35	3.01	5.85	0.796	3.08	3.97	4.01	2.84	1.57	5.56	5.14	3.37	4.43
CCTTACGGGGCACGAGGTTATAGCACGACGAGCG	1.87	2.38	0.9	-1.3	0.427	0.836	-0.487	1.6	-0.309	1.9	1.27	2.07	1.74	-0.444	1.92	1.48	0.0456	0.346
ATCGAAAGGTCGACGGTGAGTATACCCACCCGAA	-0.188	1.6	0.9	0.777	1.58	2.43	-0.256	3.22	0.352	3.8	2.53	4.19	3.92	0.878	4.27	1.88	-0.262	0.289
CCTCGGAGGACAACACGAGGTCAGAGCTGCCAGA	0.265	0.387	-0.876	-1.22	1.79	3.06	0.779	3.03	0.807	2.96	3.53	3.58	3.22	0.871	2.23	3.57	2.8	1.85
TCGAGTAGATTAGGGGCATTCAGAATGGCGTCGA	0.671	-0.44	-1.09	-1.25	-0.958	0.158	-0.306	-0.0495	-1.16	0.182	0.0337	-0.202	-0.446	0.574	0.16	0.515	-0.591	0.687
ATCTCTAGGTAACCAACTTCAGTGAATGCCGAAC	4.05	2.98	1.39	1.39	0.412	-0.17	0.34	0.0512	0.816	0.248	0.171	0.209	0.26	0.264	0.158	0.65	0.878	0.195
GCTAGCTGGTCAGTAAAAGGTCACACACCGGTCG	0.546	2.35	0.0238	-0.213	5.71	5.04	0.209	6.16	2.36	4.23	4.99	5.88	4.93	0.376	5.62	3.34	1.36	1.37
CGAACTAGGTCATTGACAGGACCGTGAATAGTAA	8.09	8.42	3.24	1.41	2.02	0.914	-0.0715	1.5	0.647	3.51	2.09	3.59	3.95	2.37	2.17	2.32	0.476	1.15
CTCGAAAGGTCGGTTGAGGGGAGTATACGGATAA	-0.0517	0.459	0.19	0.356	0.859	1.51	-0.0252	1.79	-0.0195	3.02	1.86	2.44	2.58	0.704	2.14	4	-0.23	0.528
ACGGACAGGTGATGAAGGTAACTCAGGCTATCAT	0.288	0.365	0.082	0.0676	0.411	0.11	0.211	0.174	0.939	0.745	0.711	0.496	0.813	0.19	0.31	1.02	0.438	0.327
CAGCCTAGGTCAGGGCTAGTATAGGAGGAACGTT	1.32	1.55	-1.23	-0.952	0.47	0.176	-0.363	1.08	-0.159	3.41	2.38	2.93	3.76	-0.422	1.49	1.82	0.321	-0.179
ACTATTAGCTGACTTAGGGCAACCGATACGACGC	0.43	0.75	1.05	1.38	0.825	-0.173	-0.168	0.142	1.14	0.676	0.665	0.504	0.628	0.619	0.197	0.454	0.576	-0.00444
TCAGACAGGTGAAGGTTACTCAGGTACGCAGTCG	2.66	1.5	0.0117	0.759	1.02	1.38	0.43	1.55	0.589	1.83	1.84	1.16	1.17	1.54	1.72	2.58	0.799	0.58
GCGACTGGGGCAAAGCAGGTTACCATTAGGTTGG	4.83	3.63	-0.282	-0.886	0.27	0.143	-0.296	0.139	-0.535	0.975	0.874	0.369	0.722	-0.196	0.428	2.77	-0.429	-0.578
TCATATAGGTAAACAGGCGAAAGTCCGTAAGTTA	4.24	2.83	0.751	0.916	1.19	0.767	0.508	1.04	0.681	0.356	0.187	0.299	-0.00353	1.36	0.859	0.323	-0.0757	0.216
TTACCAAGGTAAGCTGAGGTCGTTGATCCAACTC	-0.0286	0.407	-0.293	-0.159	-0.361	3.52	0.144	1.9	-1.52	0.571	0.571	0.164	-0.00347	0.278	0.962	4.33	1.61	1.65

Source: the supplement of paper PMC6555819
